Records with an inconclusive call do not appear. A number with no mark means an inactive call. Activity calls are given as the source filed them. The call rests on the fitted dose curve; in most records, active means well fitted cell-killing curve with a large enough effect; inconclusive means small, poorly fitted or top-dose-only effect, or effect the other way; inactive means no such curve, though single readings can be large or run the other way.
Potency means the concentration at half of the fitted maximal effect.

The nature of this test: Viability qHTS for spleen associated tyrosine kinase inhibitor (SYKi) drug resistant MV4-11 cells (AID 1963824). Further: nearly all actives have a fitted effect of over 35% in size. Conditions: SYKi-resistant MV4-11 viability, CellTiter-Glo, 72 h; series mostly up to 45 µM. An outline of the steps:
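SYK-inhibitor-resistant MV4-11 AML cells were seeded at 500 per well onto compound and cultured 72 hours (37 °C, 5% CO2). CellTiter-Glo was then added, and after 10 min at room temperature, luminescence gave viability.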
For `C[C@H]1O[C@@H](O[C@H]2CC[C@]3(CO)C4CC[C@]5(C)[C@@H](C6=CC(=O)OC6)CC[C@]5(O)[C@@H]4CC[C@H]3C2)[C@H](O)[C@H](O)[C@@H]1O[C@@H]1O[C@H](CO)[C@@H](O)[C@H](O)[C@H]1O` (some centres undefined), the Potency is 0.544 µM (active). Take `CC(=O)OC[C@]12C[C@H](OC(=O)CC(C)C)C(C)=C[C@H]1O[C@@H]1[C@H](O)[C@@H](OC(C)=O)[C@@]2(C)[C@@]12CO2`: the Potency is 0.0089 µM (active). Consider `C#CC1(O)CCC2C3CCC4=CC(=O)CCC4=C3C=CC21C` (centres undefined), for which the Potency is 18.4 µM (active). With `CC(=O)OC1CC(O)C2(C)C(CC(OC(C)=O)C3(C)C2CCC2(C)C(c4ccoc4)C(=O)C4OC423)C1(C)C` (centres undefined), the Potency was 6.32 µM (active). With `CC(CCc1ccc(O)cc1)O[C@@H]1O[C@H](CO[C@H]2OC[C@](O)(CO)[C@H]2O)[C@@H](O)[C@H](O)[C@H]1O` (some centres undefined), the Potency result is “inactive”.

As to `OC1(c2ccc(Cl)cc2)c2ccccc2C2=NCCN21` (centres undefined), the Potency was 16.4 µM (active). As to `Oc1ccc2c(c1)C13CCCC[C@H]1[C@@H](C2)N(CC1CCC1)CC3`, the Potency is 10.3 µM (active). `COC1C(O)C(C)OC(OC2C(CO)O[C@@H](O[C@@H]3CC4CCC5C(CC[C@]6(C)[C@@H](C7=CC(=O)OC7)CC[C@]56O)[C@@]4(C)[C@H](O)C3)C(O)C2O)C1O` (some centres undefined): the Potency is 0.217 µM (active). On the same count and under the same terms, as for `CO[C@H]1[C@H](O)[C@H](O[C@H]2CC[C@]3(C=O)C4CC[C@]5(C)[C@H](C6=CC(=O)OC6)CC[C@]5(O)C4CC[C@@H]3C2)O[C@@H](C)[C@@H]1O` (some centres undefined), the figure is 0.02 µM (active).

As for `C=CC(C)(C)c1[nH]c2cccc3c2c1C[C@@H]1[C@@H]3[C@@H](OC(C)=O)[C@H](C)CN1C`, the Potency was 1.01 µM (active). Same read-out and setting: as for `CC(C)(O)/C=C/C(=O)[C@](C)(O)[C@H]1[C@H](O)C[C@@]2(C)[C@@H]3CC=C4[C@@H](C=C(O)C(=O)C4(C)C)[C@]3(C)C(=O)C[C@]12C`, the figure is 0.0376 µM (active); as for `COc1ccc(CC2C(=O)NC(C)C(=O)N(C)C3Cc4ccc(cc4)Oc4cc(ccc4OC4OC(CO)C(O)C(O)C4O)CC(C(=O)NC(C)C(=O)NC(CCC(=O)O)C(=O)N2C)N(C)C3=O)cc1` (centres undefined), 0.618 µM (active); as for `C#CCO[C@H]1CN2CCC1CC2`, “inactive”. Take `CC1=CC2/C=C(\C)CCC(O)C(O)C(O)CC(=O)C23C(=O)NC(CC(C)C)C3C1C` (centres undefined): the Potency was 1.78 µM (active). In the case of `CO[C@@H]1C[C@H](O[C@H]2CC[C@@]3(C)C(CCC4C3CC[C@]3(C)[C@@H](C5=CC(=O)OC5)[C@@H](OC(C)=O)CC43O)C2)O[C@H](C)[C@@H]1O[C@H]1O[C@H](CO[C@@H]2O[C@H](CO)[C@@H](O)[C@H](O)[C@H]2O)[C@@H](O)[C@H](O)[C@H]1O` (some centres undefined), the Potency is 0.155 µM (active). `C[C@@H]1C[C@@H](O)[C@]2(O)O[C@@H]3C[C@@]4(C=O)C(CC[C@@H]5C4CC[C@]4(C)[C@@H](C6=CC(=O)OC6)CC[C@]54O)C[C@H]3O[C@@H]2O1` (some centres undefined): the Potency was 0.0317 µM (active). Regarding `C[C@H](CCC(=O)O)C[C@H](C)C[C@H](C)C(=O)/C=C(\O)[C@H](C)C[C@H](C)C/C=C/[C@@H](C)[C@@H](O)[C@@H](C)[C@@H](O)C[C@@H]1CC[C@@](C)([C@H]2CC[C@@](C)([C@@H](C)O)O2)O1`, the Potency was 2.82 µM (active). In the case of `CCCN1CCO[C@H]2c3cc(O)ccc3OC[C@@H]21`, the Potency result was “inactive”. For `C[C@]12CC[C@@H](O[C@@H]3O[C@H](CO)[C@@H](O)[C@H](O)[C@H]3O)C[C@@]1(O)CCC1C2CC[C@]2(C)[C@@H](C3=CC(=O)OC3)CC[C@]12O` (some centres undefined), the Potency is 0.0632 µM (active).

On to `C=C1C(=O)CC2OC2(C)CC2OC(=O)C(=C)C2C(O)C1OC(=O)/C(C)=C\C` (centres undefined), for which the Potency is 0.57 µM (active).

With `CCC(C)C1NC(=O)C2CCCN2C(=O)C(CC(C)C)OC(=O)CCNC(=O)C(C)N(C)C(=O)C(C(C)C)N(C)C1=O` (centres undefined), the Potency is 5.44 µM (active).

As to `CC1=C2C(=O)C3[C@@H](CC=C4C[C@@H](O)CC[C@@]43C)[C@@H]2CC[C@]12O[C@@H]1C[C@H](C)CN[C@H]1[C@H]2C` (some centres undefined), the Potency result was “inactive”. Same read-out and setting: as for `CC(C)=CCC[C@]1(C)C=Cc2c(O)c3c(c(CC=C(C)C)c2O1)O[C@]12C(=C[C@@H]4CC1C(C)(C)O[C@@]2(C/C=C(/C)C(=O)O)C4=O)C3=O`, the figure is 0.461 µM (active); as for `C/C=C1/CN2CC[C@]34C(=Nc5ccccc53)[C@@H]2C[C@@H]1[C@H]4C(=O)OC`, 2.27 µM (active).

Take `COc1ccc(C23CCC(=O)C=C2N(C)CC3)cc1OC` (centres undefined): the Potency is 3.66 µM (active). Still for that read-out and setting: the figure for `C[C@]12CC[C@H](O)C[C@H]1CC[C@@H]1[C@@H]2[C@H](O)C[C@]2(C)[C@@H](c3ccc(=O)oc3)CC[C@]12O` is 0.0146 µM (active); for `Cc1sc2c(c1C)C(c1ccc(Cl)cc1)=NC(CC(=O)OC(C)(C)C)c1nnc(C)n1-2` (centres undefined) it is 0.116 µM (active).

In the case of `C/C=C(\C)C(=O)O[C@H]1[C@H](OC(C)=O)[C@]2(CO)[C@H](O)[C@H](O)[C@]3(C)C(=CCC4[C@@]5(C)CC[C@H](O[C@@H]6O[C@H](C(=O)O)[C@@H](O)[C@H](O[C@@H]7OC[C@H](O)[C@H](O[C@@H]8OC[C@H](O)[C@H](O)[C@H]8O)[C@H]7O)[C@H]6O[C@@H]6O[C@H](CO)[C@@H](O)[C@H](O)[C@H]6O)C(C)(C)C5CC[C@]43C)[C@@H]2CC1(C)C` (some centres undefined), the viability, % of control is 68.2% [at 9.25 µM]. For `CNc1ccc2oc(C[C@H]3O[C@@]4(CC[C@H]3C)O[C@H](C(C)C(=O)c3ccc[nH]3)[C@H](C)C[C@H]4C)nc2c1C(=O)O` (some centres undefined), the Potency was 4.61 µM (active).

As for `C/C=C1/CN2CC[C@]34C(=Nc5ccc(OC)cc53)C2C[C@@H]1C4(CO)C(=O)OC` (some centres undefined), the Potency entry is “inactive”. The same measure, in the same setting: the figure for `Fc1cc(F)c2c(c1)[C@H]1C=CC[C@H]1C(c1cccnc1)N2` (some centres undefined) is 3.66 µM (active); for `C=CCN1CC[C@]23c4c5ccc(O)c4O[C@H]2[C@@H](O)CC[C@@]3(O)[C@H]1C5` it is “inactive”; for `COC(=O)[C@]12CCC(C)(C)C[C@@H]1[C@@H]1C(=O)C=C3[C@]4(C)C=C(C#N)C(=O)C(C)(C)[C@@H]4CC[C@@]3(C)[C@]1(C)CC2` it is 0.326 µM (active).

For the compound `C1=C(c2cnc[nH]2)c2ccsc2CC1`, the Potency result is “inactive”. Same read-out and setting: as for `CCCCCn1cc(C(=O)Cc2ccccc2OC)c2ccccc21`, the figure is 20.6 µM (active); as for `CCC(C)C1NC(=O)C(C(C)=O)=C1O` (centres undefined), 29.8 µM (active). As to `COC1(C[S@@](=O)c2ccccc2)CCN(CCc2c[nH]c3ccc(F)cc23)CC1`, the Potency is 20.6 µM (active).

Turning to `CN(C(=O)CN1C(=O)COc2cc(Cl)c(Cl)cc21)[C@@H](CN1CCCC1)c1ccc(-c2cccc(C(N)=O)c2)cc1`, the Potency was 8.2 µM (active). With `CC[C@@H]1/C=C/C=C/C[C@H](C)C(O)[C@](C)(O)C(=O)[C@H](C)C(O)[C@H](C)C(=O)[C@H](C)[C@@H](O)[C@H](C)/C=C/C(=O)O[C@H]2[C@@H](C)[C@@H](CC1)O[C@]1(O[C@H](C[C@H](C)O)[C@H](C)CC1=O)[C@@H]2C` (some centres undefined), the Potency was 0.0123 µM (active).
